This is an account of results in PubChem BioAssay (NCATS).

Unmarked numbers belong to inactive results. Inconclusive results are not listed. The source made the active and inactive calls. Unless noted, calls come from the whole dose curve; as a rule, active = well fitted curve in the direction sought with a large enough effect; inconclusive = small, poorly fitted or top-dose-only effect, or another doubt; inactive = no such curve, though single readings can be large; an effect the other way counts as inactive or inconclusive.

Test [1] concerns the target Lysosomal acid glucosylceramidase (Homo sapiens) (UniProt P04062). The experiment in a line: Glucocerebrosidase-p2 (AID 348; in the data active = potency below about 10 µM; note: potency is the fitted concentration of half-maximal effect). To be noted: purified GBA, blue fluorogenic substrate, 40 min. The method in brief: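 Normal human glucocerebrosidase (0.2 nM) with blue fluorogenic substrate (80 uM final) in citrate/phosphate pH 5.9 with 10mM sodium taurocholate, 0.01% tween-20; 40 min RT, NaOH/glycine stop; fluorescence Ex 365/Em 440; AC50 from a titration from 0.6 nM upwards.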

A short description of test [2]: AP1 Signaling Pathway (AID 357; active = well fitted curve in either direction with a large enough effect, not every such curve was filed as active; note: % is set by controls: 0 for no effect and ±100 for the full control effect). To be noted: ME-180 AP-1-bla reporter, EGF-induced, beta-lactamase ratio, 5 h; at 7.69 µM (top of the series) unless noted. The method in brief: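 Cells are seeded overnight, exposed to compound titrations and an EC50 level of EGF for 5 hours at 37 °C, then loaded with CCF4 dye for 2.5 hours. Beta-lactamase activity under the AP-1 element is read as a blue/green ratio.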

The nature of test [3]: NFAT Signaling Pathway (AID 444; active = well fitted curve in either direction with a large enough effect, not every such curve was filed as active;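 note: carbachol stimulus at about its EC50 of 1 µM final; % is set by controls: 0 for no effect and ±100 for the full control effect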). The note with it: Jurkat NFAT-bla M1, carbachol, beta-lactamase ratio, 5 h; at 7.69 µM (top of the series) unless noted. The method in brief:
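Read-out: CCF4 FRET ratio (460 nm/530 nm) after 1 h RT dye loading, used for %activity and AC50 from titration series. Cells: Jurkat NFAT-β-lactamase/M1 line, treated with compound plus 1 uM carbachol for 5 h, 37 °C.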

Test [4] can be described thus: Stat Signaling Pathway (AID 446; active = well fitted curve in either direction with a large enough effect, not every such curve was filed as active;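 note: ME-180 cervical cancer cells given 40 pM IL-6 alongside compound; SIE-controlled beta-lactamase reporter measured as 460/530 nm FRET emission ratio; % is set by controls: 0 for no effect and ±100 for the full control effect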). The note with it: ME-180 SIE beta-lactamase reporter, IL-6 stimulated, 5 h; at 7.69 µM (top of the series) unless noted. The procedure, abridged: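 Emission at 460 and 530 nm (excitation 405 nm) reports SIE-controlled beta-lactamase in ME-180 cells. Cells received compound with 40 pM IL-6 for 5 hrs at 37 C; data scaled between 300 pM IL-6 and 125 nM JAK-inhibitor controls.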

In test [5] the target is Glucocorticoid receptor (Homo sapiens) (UniProt P04150). Kind of test: GR-GFP Redistribution (AID 450;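 active = compounds whose dose series gives a full or clear partial fitted curve of increased nuclear translocation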; note: potency is the fitted concentration of half-maximal effect). To be noted: U2OS GR-GFP nuclear translocation, laser cytometry, 2 h.
Sequence of Glucocorticoid receptor (Homo sapiens) (P04150 whole entry, looked up, the tested form may be a part): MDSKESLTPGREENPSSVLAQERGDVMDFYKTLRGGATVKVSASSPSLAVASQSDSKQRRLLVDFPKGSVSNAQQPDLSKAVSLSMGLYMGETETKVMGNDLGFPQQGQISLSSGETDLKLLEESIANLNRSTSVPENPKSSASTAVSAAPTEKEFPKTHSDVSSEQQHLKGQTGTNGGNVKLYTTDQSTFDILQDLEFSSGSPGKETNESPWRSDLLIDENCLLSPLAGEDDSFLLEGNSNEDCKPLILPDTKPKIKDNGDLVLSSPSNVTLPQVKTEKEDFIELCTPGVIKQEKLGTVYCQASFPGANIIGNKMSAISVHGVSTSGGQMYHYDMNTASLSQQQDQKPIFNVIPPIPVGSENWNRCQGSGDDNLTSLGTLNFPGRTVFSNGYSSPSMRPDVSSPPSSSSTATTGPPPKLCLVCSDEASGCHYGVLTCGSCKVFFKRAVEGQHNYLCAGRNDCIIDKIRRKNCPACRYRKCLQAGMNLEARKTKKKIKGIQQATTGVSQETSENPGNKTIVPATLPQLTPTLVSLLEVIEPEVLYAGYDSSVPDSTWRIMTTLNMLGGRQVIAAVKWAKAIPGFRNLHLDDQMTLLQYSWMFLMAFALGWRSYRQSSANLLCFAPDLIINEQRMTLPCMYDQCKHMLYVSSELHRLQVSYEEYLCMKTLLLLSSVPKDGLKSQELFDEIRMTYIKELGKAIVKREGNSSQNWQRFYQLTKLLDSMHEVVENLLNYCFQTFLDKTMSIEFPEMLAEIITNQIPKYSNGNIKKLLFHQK
The target is the same in test [6]. The experiment in a line: GR-EFC Redistribution (AID 451; calls by dose curve; note: potency is the fitted concentration of half-maximal effect). To be noted: CHO-K1 GR-EFC translocation, beta-gal luminescence, 2 h. The method in brief: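 Translocation of GR-ED fusion to nuclear EA restores b-gal, read by luminescence after 1 h room-temperature detection. Engineered CHO-K1 biosensor cells, 1,000/well, exposed 2 h at 37 C to titrations up to 46 uM final.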

Test [7] deals with Mitogen-activated protein kinase 10 (Mus musculus) (UniProt Q61831). The experiment in a line: JNK3 AlphaScreen Assay (AID 530; active = well fitted curve in either direction with a large enough effect, not every such curve was filed as active;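 note: kinase came from lysate of stimulated human HepG2 cells; signal reports phosphorylation of biotinylated GST-cJun 1-79 at Ser73 with 10 µM ATP; % is set by controls: 0 for no effect and ±100 for the full control effect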). To be noted: JNK3 lysate, c-Jun phosphorylation; series mostly up to 57.1 µM. The procedure, abridged: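 qHTS titrations with 15 min compound pre-incubation before adding ATP (10 uM final). Read-out: AlphaScreen of Ser73-phosphorylated biotin-GST-cJun using HepG2 lysate JNK3 activated by IL-1β and TNFα.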
In general terms: Alpha assays give light when donor and acceptor beads are brought close together.

The target of test [8] is 3',5'-cyclic-AMP phosphodiesterase 4B (Homo sapiens) (UniProt Q07343). The experiment in a line: qHTS Assay for Inhibitors of PDE-IV (AID 607; active = well fitted activation curve with a large enough effect in the main read-out, with a control signal flat, not every such curve was filed as active; note: % of control where 0% means no effect). To be noted: HEK293 ACTOne CNG channel cells, membrane potential fluorescence; series mostly up to 22.9 µM. The method in brief: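 The readout is membrane depolarisation from a cAMP-sensing CNG channel, detected with a potential dye at ex 535/em 590. Cells were HEK293-derived (endogenous PDE-IV) at 1000 cells/well, titrated up to 22.9 uM final.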
Sequence of 3',5'-cyclic-AMP phosphodiesterase 4B (Homo sapiens) (Q07343 whole entry, looked up): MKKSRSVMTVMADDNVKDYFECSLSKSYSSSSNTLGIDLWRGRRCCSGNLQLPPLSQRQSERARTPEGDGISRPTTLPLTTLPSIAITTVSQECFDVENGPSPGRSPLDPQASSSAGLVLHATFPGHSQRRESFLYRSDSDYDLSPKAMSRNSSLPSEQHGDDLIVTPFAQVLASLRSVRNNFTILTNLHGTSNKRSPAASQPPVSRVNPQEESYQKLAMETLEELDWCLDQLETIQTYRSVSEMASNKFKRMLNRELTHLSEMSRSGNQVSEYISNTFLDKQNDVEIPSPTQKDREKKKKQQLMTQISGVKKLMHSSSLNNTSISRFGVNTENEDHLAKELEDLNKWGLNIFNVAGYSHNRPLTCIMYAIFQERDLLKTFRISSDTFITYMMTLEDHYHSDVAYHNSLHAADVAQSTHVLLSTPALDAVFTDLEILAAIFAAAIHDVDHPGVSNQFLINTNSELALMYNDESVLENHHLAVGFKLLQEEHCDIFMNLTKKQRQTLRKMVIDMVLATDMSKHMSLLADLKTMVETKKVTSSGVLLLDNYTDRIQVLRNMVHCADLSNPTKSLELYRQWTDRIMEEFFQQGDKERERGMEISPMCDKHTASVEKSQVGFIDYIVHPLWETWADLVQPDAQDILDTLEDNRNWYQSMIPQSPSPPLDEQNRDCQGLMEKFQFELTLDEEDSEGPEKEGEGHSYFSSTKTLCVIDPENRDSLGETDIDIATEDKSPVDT
Background: In qHTS, concentration-response curves come from the screen itself.

Test [9] concerns the target Dual specificity protein kinase CLK4 (Homo sapiens) (UniProt Q9HAZ1). The experiment in a line: qHTS Assay for Inhibitors of CDC-like Kinase 4 (Kinase-Glo Assay) (AID 1770). Note: nearly all actives have a fitted effect of over 65% in size. Note: potency is the fitted concentration of half-maximal effect. The note with it: recombinant Clk4, Kinase-Glo ATP depletion luminescence; series mostly up to 66.7 µM. The procedure, abridged:
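Readout: Kinase-Glo luminescence from ATP left after a 4.5 h room-temperature reaction of 25 nM Clk4 with 100 uM RS peptide and 1 uM ATP (final). Buffer: 25 mM Tris pH 7.5, 10 mM MgCl2.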

The target is the same in test [10]. The experiment in a line: qHTS Assay for Inhibitors of CDC-like Kinase 4 (ADP-Glo Assay) (AID 1771). Note: nearly all actives have a fitted effect of over 70% in size. Note: potency is the fitted concentration of half-maximal effect. To be noted: recombinant CLK4, ADP-Glo luminescence; series mostly up to 80 µM. The procedure, abridged: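 Compounds are pin-transferred onto substrate mix (100 uM RS peptide, 1 uM ATP), then 25 nM Clk4 is added. After 1 hr at room temperature, ADP-Glo reagent runs 45 min, detection reagent 30 min, then luminescence is read.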

For test [11] the target is unchanged. Kind of test: qHTS Assay for Inhibitors of CDC-like Kinase 4 (ADP-FP Assay) (AID 1795). Note: nearly all actives have a fitted effect of over 60% in size. Note: potency is the fitted concentration of half-maximal effect. The note with it: Transcreener ADP fluorescence polarization; series mostly up to 50 µM. The method in brief: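 FP readout: Orange Transcreener ADP2 tracer (4 nM) plus ADP antibody, read after 30 min at room temperature. Kinase step: 6.25 nM Clk4, 100 uM RS peptide, 1 uM ATP, pH 7.5, 1 h.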

The target of test [12] is Ubiquitin carboxyl-terminal hydrolase 1 (Homo sapiens) (UniProt O94782). The experiment in a line: Inhibitors of USP1/UAF1: Pilot qHTS (AID 504865).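 Note: rhodamine fluorescence freed from ubiquitin-rhodamine substrate followed over time; top concentration of the series differs between compounds; % is set by controls: 0 for no effect and ±100 for the full control effect; nearly all actives have a fitted effect of over 35% in size.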 To be noted: purified USP1/UAF1, Ub-rhodamine cleavage fluorescence; series mostly up to 54.9 µM. The procedure, abridged: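 1nM USP1/UAF1 + cpd, 15 min RT; start w/ Ub-Rho 150nM final; kinetic FL 480/540 nm, 6 reads q60 s. Buffer 50mM HEPES pH 7.8, 0.5mM EDTA, 1mM TCEP, 0.01% Tween-20, 0.1 mg/ml BSA.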
Sequence of Ubiquitin carboxyl-terminal hydrolase 1 (Homo sapiens) (O94782 whole entry, looked up): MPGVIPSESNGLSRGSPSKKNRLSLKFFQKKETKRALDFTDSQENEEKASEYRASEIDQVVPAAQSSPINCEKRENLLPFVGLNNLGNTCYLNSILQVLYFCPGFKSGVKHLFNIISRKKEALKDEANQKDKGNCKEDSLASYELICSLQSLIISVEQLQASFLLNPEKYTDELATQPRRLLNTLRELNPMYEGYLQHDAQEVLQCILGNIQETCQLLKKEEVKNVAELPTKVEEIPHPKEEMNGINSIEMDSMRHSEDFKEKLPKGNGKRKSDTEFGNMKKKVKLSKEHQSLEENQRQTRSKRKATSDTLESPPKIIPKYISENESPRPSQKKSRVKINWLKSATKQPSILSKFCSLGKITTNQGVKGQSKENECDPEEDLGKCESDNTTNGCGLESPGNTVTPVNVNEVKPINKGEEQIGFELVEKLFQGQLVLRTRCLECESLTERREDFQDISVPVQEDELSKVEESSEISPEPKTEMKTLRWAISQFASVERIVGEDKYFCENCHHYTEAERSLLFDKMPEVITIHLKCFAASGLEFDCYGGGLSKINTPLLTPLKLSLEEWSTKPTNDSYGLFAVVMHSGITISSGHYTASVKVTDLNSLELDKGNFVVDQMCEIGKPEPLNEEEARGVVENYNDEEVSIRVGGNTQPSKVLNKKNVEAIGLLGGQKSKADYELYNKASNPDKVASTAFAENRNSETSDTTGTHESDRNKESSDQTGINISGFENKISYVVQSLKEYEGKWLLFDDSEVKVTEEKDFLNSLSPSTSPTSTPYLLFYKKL

The nature of test [13]: Primary qHTS for small molecule stabilizers of the endoplasmic reticulum resident proteome: Secreted ER Calcium Modulated Protein (SERCaMP) assay (AID 1508630). Note: % is set by controls: 0 for no effect and ±100 for the full control effect. To be noted: SH-SY5Y GLuc-SERCaMP (Gaussia luciferase released on ER calcium loss) secretion, thapsigargin, luminescence; series mostly up to 38.4 µM. The method in brief:
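The SH-SY5Y reporter protocol was run at 3 concentrations up to 38.3 uM (primary) or 11 concentrations (follow-up): 16 h compound, 100 nM thapsigargin for 4 h, then extracellular luciferase luminescence.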

Test [14] deals with Cytochrome P450 3A4 (Homo sapiens) (UniProt P08684). Kind of test: qHTS Assay for Activators of Cytochrome P450 3A4 (AID 885). Note: nearly all actives have a fitted effect of over 65% in size. The note with it: recombinant CYP3A4, Luciferin-PPXE luminescence, 60 min; series mostly up to 57.1 µM. The method in brief: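 Activators are scored by enhanced luminescence from CYP3A4 conversion of luciferin-PPXE (25uM, equal to KM) to luciferin, after 60 min at RT with an NADPH-regenerating system.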
Sequence of Cytochrome P450 3A4 (Homo sapiens) (P08684 whole entry, looked up): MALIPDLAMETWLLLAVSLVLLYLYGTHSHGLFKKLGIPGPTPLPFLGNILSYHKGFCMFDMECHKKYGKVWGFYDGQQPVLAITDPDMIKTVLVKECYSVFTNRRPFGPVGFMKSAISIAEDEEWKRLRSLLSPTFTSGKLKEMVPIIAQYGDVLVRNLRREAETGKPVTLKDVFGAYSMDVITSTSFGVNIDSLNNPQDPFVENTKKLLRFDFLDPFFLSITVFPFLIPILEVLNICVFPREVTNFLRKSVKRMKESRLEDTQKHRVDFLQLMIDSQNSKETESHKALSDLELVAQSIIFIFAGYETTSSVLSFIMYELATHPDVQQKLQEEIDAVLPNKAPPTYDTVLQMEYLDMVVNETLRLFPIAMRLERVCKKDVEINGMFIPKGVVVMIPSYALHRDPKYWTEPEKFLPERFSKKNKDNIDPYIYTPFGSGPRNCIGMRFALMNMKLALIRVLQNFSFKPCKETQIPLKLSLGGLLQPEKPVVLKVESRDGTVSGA

Test [15] can be described thus: qHTS Assay for Identification of Small Molecule Agonists for Hypoxia Response Element Signaling Pathway (AID 914; active = well fitted activation curve with a large enough effect in the signal ratio, with a control signal flat, not every such curve was filed as active; the % refers to the signal ratio; note: potency is the fitted concentration of half-maximal effect). The note with it: ME-180 (cervical carcinoma) HRE-bla reporter, beta-lactamase ratio, CoCl2, 17 h; activation: active compounds read high. The procedure, abridged: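 Reporter activity (beta-lactamase, CCF4 460nm/530nm ratio) in HRE-bla ME-180 cells is recorded after 17 h compound exposure with EC50 CoCl2 at 37 degrees Celsius. AC50 values come from titration data.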

Sequence of Lysosomal acid glucosylceramidase (Homo sapiens) (P04062 whole entry, looked up): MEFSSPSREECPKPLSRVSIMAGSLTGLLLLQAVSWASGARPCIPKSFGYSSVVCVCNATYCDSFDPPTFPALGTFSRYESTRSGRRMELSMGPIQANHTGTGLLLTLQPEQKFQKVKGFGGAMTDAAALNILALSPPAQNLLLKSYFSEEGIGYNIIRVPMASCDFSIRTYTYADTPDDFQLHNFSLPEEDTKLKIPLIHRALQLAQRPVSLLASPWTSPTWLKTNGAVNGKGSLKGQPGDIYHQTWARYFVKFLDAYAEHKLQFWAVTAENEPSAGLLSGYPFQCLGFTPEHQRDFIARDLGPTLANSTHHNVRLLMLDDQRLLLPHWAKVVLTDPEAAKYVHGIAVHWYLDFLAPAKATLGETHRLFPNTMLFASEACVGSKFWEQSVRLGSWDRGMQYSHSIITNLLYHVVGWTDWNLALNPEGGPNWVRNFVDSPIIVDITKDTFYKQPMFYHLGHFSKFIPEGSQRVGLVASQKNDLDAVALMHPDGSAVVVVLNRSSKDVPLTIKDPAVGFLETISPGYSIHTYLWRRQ
Sequence of Dual specificity protein kinase CLK4 (Homo sapiens) (Q9HAZ1 whole entry, looked up): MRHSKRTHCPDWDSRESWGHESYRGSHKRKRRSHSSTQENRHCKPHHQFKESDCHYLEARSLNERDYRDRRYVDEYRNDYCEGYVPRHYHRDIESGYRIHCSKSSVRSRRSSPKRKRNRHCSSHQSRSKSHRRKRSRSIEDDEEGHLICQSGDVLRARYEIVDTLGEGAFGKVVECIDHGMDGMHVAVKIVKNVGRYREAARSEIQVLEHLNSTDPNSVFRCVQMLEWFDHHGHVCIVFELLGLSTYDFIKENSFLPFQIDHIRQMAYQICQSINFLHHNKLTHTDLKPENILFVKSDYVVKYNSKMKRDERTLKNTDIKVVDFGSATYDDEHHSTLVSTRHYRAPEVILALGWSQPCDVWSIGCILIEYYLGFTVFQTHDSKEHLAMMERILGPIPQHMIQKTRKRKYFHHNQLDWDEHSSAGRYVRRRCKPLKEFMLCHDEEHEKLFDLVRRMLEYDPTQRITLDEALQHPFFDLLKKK

In the case of `COCCn1c(=O)c(C)nc2cnc(OC)nc21`, the Potency is more than 11.4 µM in test [1], more than 9.22 µM in [5] and more than 46 µM in test [6]. Further, the activity change, negative = inhibition in [2] is -9.91%; in [3] it was 5.14%. In test [4], the activity, negative = inhibition is -16.1%. Also, the Potency entry in test [7], in test [8], in test [9], in test [10], in test [11] and in test [12] was “inactive” in each case. Besides, the outcome in test [13] was inactive.
Regarding `Cc1noc(C)c1-c1cncnc1-n1ccnc1`, the Potency in test [1] is more than 11.4 µM; in [5], more than 46 µM; in [6], more than 46 µM. Further, the activity change, negative = inhibition was 0.604% in test [2] and -5.32% in [3]. Also, the activity, negative = inhibition in [4] was 12.7%. The Potency entry in test [7], in test [8], in test [9], in test [10], in test [11] and in test [12] was “inactive” in each case. For the same molecule, the result in [13] was inactive.
Take `COc1ccc(-n2c(=O)c(-c3ccc(F)c(F)c3)nc3cncnc32)cc1`: the figures for the Potency in [1], in test [5] and in test [6] were more than 11.4 µM, more than 9.22 µM and more than 46 µM, respectively. For the same molecule, the figures for the activity change, negative = inhibition in test [2] and in [3] were -1.43% and 1.94%, respectively. Besides, in [4], the activity, negative = inhibition is -16.2%. The Potency result in test [7], in [8], in test [14], in [9], in [10] and in [11] was “inactive” throughout. Besides, the Potency result in [12] is “inactive”. The outcome in test [13] was inactive.
With `COCCn1c(=O)c(CCc2ccccc2)nc2cnc(Nc3ccccc3)nc21`, the Potency in test [1] was more than 11.4 µM; in test [5], more than 9.22 µM; in [6] it was more than 46 µM. For the same molecule, the activity change, negative = inhibition in [2] is 16.9%; in [3], 10.5%. Further, the Potency result in [7], in test [9], in [10], in test [11] and in [12] was “inactive” throughout. Besides, the result in test [13] was inactive.
Turning to `COc1ncc2nc(-c3cn(C)c4ccccc34)c(=O)n(CCc3ccccc3)c2n1`, the Potency in [1] was more than 11.4 µM; in [5], more than 9.22 µM; in test [6], more than 46 µM; in [15], 1 µM (active). In addition, the activity change, negative = inhibition in [2] was 24.3%; in [3], -1.31%. Besides, the Potency result in test [9], in test [10], in test [11] and in [12] was “inactive” throughout. For the same molecule, the outcome in test [13] was inactive.
As to `Cc1cnc(CNc2cc(-c3ccc4c(c3)OCO4)ncn2)cn1`, the Potency in test [1] was more than 11.4 µM; in test [5], more than 46 µM; in test [6], more than 46 µM; in test [9], 3.98 µM (active); in test [10], 3.55 µM (active); in test [11], 12.6 µM (active). Moreover, the values for the activity change, negative = inhibition in test [2] and in test [3] were -3.49% and 7.15%, respectively. Also, the activity, negative = inhibition in test [4] was -3.34%. Besides, the Potency entry in test [7], in [8] and in [12] was “inactive” each time. Besides, the result in test [13] was inactive.
In the case of `COCCNc1nc(-c2ccoc2)nc2ccccc12`, the values for the Potency in test [1], in test [5] and in test [6] were more than 11.4 µM, more than 46 µM and more than 46 µM, respectively. Also, the activity change, negative = inhibition is 1.3% in [2] and -13.7% in test [3]. In addition, the activity, negative = inhibition in test [4] was 8.88%. The Potency entry in test [7], in test [14], in test [9], in test [10], in [11] and in [12] was “inactive” throughout. Also, in test [13], the result was inactive.
